“And” between values parts separate entries of the source, which are not always exact repeats. Identical values can stand only once. Compounds without any hit were thinned out: in the full panel of roughly 83,000, 20% have a hit.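 Cells were grown in 96-well plates and exposed to the test compound at a single concentration for 48 hours; results are reported as percent growth, with values below 10 considered active.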 Values without a mark were called inactive. The source made the active and inactive calls.

Our source for the growth values is PubChem BioAssay (NCI).

Among the test systems are SK-MEL-2 melanoma; SN12C renal; UO-31 renal; TK-10 renal; ACHN renal; A498 renal; CCRF-CEM leukemia.
Common to all, as to assay: NCI-60 one-dose screen, 48 h (100 = growth as untreated, 0 = no growth, -100 = all killed)
The subject of the next test is HL-60(TB) leukemia. Particulars: 10 µM unless noted.
For another test, the system named is EKVX NSCLC. Particulars: 10 µM unless noted.
The subject of a further test is CAKI-1 renal. Particulars: 10 µM unless noted.

Regarding `CC(=O)OCC1OC([S-])C(OC(C)=O)C(OC(C)=O)C1OC(C)=O.[Au+].c1ccc(CN2[CH-]N(Cc3ccccc3)C(c3ccccc3)=C2c2ccccc2)cc1`, the growth with SK-MEL-2 melanoma (4.75 µM) is -22.7% (active); in the test with SK-MEL-2 melanoma (10 µM), -30.8% (active); in the test on SN12C renal (4.75 µM) it was -15.1% (active); in the test on SN12C renal (10 µM), -49% (active); in the test with UO-31 renal (4.75 µM) it was 3.56% (active); with UO-31 renal (10 µM) it was -70.5% (active). Further, the growth is 5.22% (active) with TK-10 renal (4.75 µM); -41.6% (active) in the test with TK-10 renal (10 µM); -18.5% (active) with ACHN renal (4.75 µM); -39.3% (active) in the test with ACHN renal (10 µM); -14.7% (active) in the test with A498 renal (4.75 µM); 50.4% in the test with A498 renal (10 µM). Besides, the growth was -43.5% [4.75 µM] (active) with HL-60(TB) leukemia, -21% (active) in the test on CCRF-CEM leukemia (4.75 µM) and 17.4% with CCRF-CEM leukemia (10 µM).

In the case of `N#CCC(=O)c1ccccc1`, the growth in the test on SK-MEL-2 melanoma (10 µM unless noted) was 114%; in the test with EKVX NSCLC, 99%; with SN12C renal (10 µM unless noted), 109%; with UO-31 renal (10 µM unless noted), 79%; with TK-10 renal (10 µM unless noted), 119%; with ACHN renal (10 µM unless noted) it was 106%. For the same compound, the growth with CAKI-1 renal is 101%; in the test on A498 renal (10 µM unless noted), 117%; in the test with HL-60(TB) leukemia it was 98.4%; in the test with CCRF-CEM leukemia (10 µM unless noted) it was 110%.

Consider `CC(=O)Cc1ccc2c(c1)OCO2`, for which the growth in the test with SK-MEL-2 melanoma (10 µM unless noted) was 112%; with EKVX NSCLC, 109%; in the test on SN12C renal (10 µM unless noted), 101%; in the test with UO-31 renal (10 µM unless noted), 102%; in the test on TK-10 renal (10 µM unless noted), 110%; in the test on ACHN renal (10 µM unless noted), 108%. Also, the growth in the test with CAKI-1 renal is 96.9%; with A498 renal (10 µM unless noted) it was 116%; in the test on HL-60(TB) leukemia, 77.4%; with CCRF-CEM leukemia (10 µM unless noted), 108%.

On to `O=P(O)(Nc1ccccc1)Nc1ccccc1`, for which the growth was 134% in the test with SK-MEL-2 melanoma (10 µM unless noted); 80.6% in the test on EKVX NSCLC; 99.9% with SN12C renal (10 µM unless noted); 81.7% in the test with UO-31 renal (10 µM unless noted); 106% in the test with TK-10 renal (10 µM unless noted); 95.9% in the test on ACHN renal (10 µM unless noted). Further, the growth in the test with CAKI-1 renal was 77.2%; in the test with A498 renal (10 µM unless noted) it was 89.3%; in the test on HL-60(TB) leukemia, 74%; in the test on CCRF-CEM leukemia (10 µM unless noted), 99.3%.

On to `Cc1cc(C(C)(C)C)ccc1O`, for which the growth in the test with SK-MEL-2 melanoma (10 µM unless noted) was 110%; with EKVX NSCLC, 112%; in the test with SN12C renal (10 µM unless noted), 114%; with UO-31 renal (10 µM unless noted), 86.9%; in the test on TK-10 renal (10 µM unless noted) it was 108%; with ACHN renal (10 µM unless noted) it was 112%. Further, the growth with CAKI-1 renal was 101%; in the test with A498 renal (10 µM unless noted) it was 96%; in the test with HL-60(TB) leukemia it was 96.9%; with CCRF-CEM leukemia (10 µM unless noted), 106%.

`CC[C@H](C)[C@H](NC(=O)c1ncccn1)C(=O)N(C)[C@H](C[C@@H](OC(C)=O)c1nc(C(=O)N[C@@H](Cc2ccccc2)C[C@H](C)C(=O)OC)cs1)C(C)C`: the growth in the test on SK-MEL-2 melanoma (10 µM unless noted) was 43.9%; in the test with EKVX NSCLC it was 58.5%; in the test with SN12C renal (10 µM unless noted), 45.7%; with UO-31 renal (10 µM unless noted), 50.5%; in the test on TK-10 renal (10 µM unless noted), 41%; with ACHN renal (10 µM unless noted), 50.8%. The growth in the test on CAKI-1 renal is 61%; in the test with A498 renal (10 µM unless noted), 28.1%; in the test with HL-60(TB) leukemia it was -42.8% (active); in the test on CCRF-CEM leukemia (10 µM unless noted), 10.4%.

On to `Cc1c2ccncc2c(C)c2c1[nH]c1ccccc12`, for which the growth is -85.8% (active) in the test with SK-MEL-2 melanoma (10 µM unless noted); -21.8% (active) with EKVX NSCLC; -75.8% (active) in the test on SN12C renal (10 µM unless noted); -82.1% (active) with UO-31 renal (10 µM unless noted); -81.3% (active) in the test with TK-10 renal (10 µM unless noted); -92.3% (active) in the test with ACHN renal (10 µM unless noted). Moreover, the growth with CAKI-1 renal was -90.7% (active); in the test with A498 renal (10 µM unless noted), -94.8% (active); with HL-60(TB) leukemia it was -45.1% (active).

On to `C[C@]12CCc3nc(-c4ccc(O)c(O)c4)sc3C1=CC[C@@H]1[C@@H]2CC[C@]2(C)C(=O)CC[C@@H]12`, for which the growth in the test with SK-MEL-2 melanoma (10 µM unless noted) was 104%; with EKVX NSCLC, 95.7%; in the test on SN12C renal (10 µM unless noted), 72.7%; in the test on UO-31 renal (10 µM unless noted), 43%; in the test with TK-10 renal (10 µM unless noted), 53.6%; in the test on ACHN renal (10 µM unless noted), 51.3%. For the same compound, the growth in the test on CAKI-1 renal was 39.7%; in the test with A498 renal (10 µM unless noted) it was 113%; in the test on HL-60(TB) leukemia, 51.4%; with CCRF-CEM leukemia (10 µM unless noted), 47.5%.

For `CN1CCc2cc3c(cc2C1O)OCO3` (centres undefined), the growth was 76.1% and 108% with SK-MEL-2 melanoma (10 µM unless noted); 107% and 92.8% with EKVX NSCLC; 112% and 99.6% with SN12C renal (10 µM unless noted); 101% and 82.7% with UO-31 renal (10 µM unless noted); 112% and 111% with TK-10 renal (10 µM unless noted); 100% and 101% in the test on ACHN renal (10 µM unless noted). In addition, the growth in the test with CAKI-1 renal was 87.5% and 95.4%; in the test with A498 renal (10 µM unless noted), 121% and 98%; in the test with HL-60(TB) leukemia, 99.7%; in the test with CCRF-CEM leukemia (10 µM unless noted) it was 86.8% and 103%.

For the compound `O=C1NC(=O)C(=Cc2ccccc2)C(=O)N1`, the growth with SK-MEL-2 melanoma (10 µM unless noted) was 106% and 114%; in the test with EKVX NSCLC, 98.4% and 101%; in the test on SN12C renal (10 µM unless noted), 89.7% and 102%; in the test with UO-31 renal (10 µM unless noted) it was 93.5%; in the test on TK-10 renal (10 µM unless noted), 106% and 102%; with ACHN renal (10 µM unless noted) it was 99.5% and 112%. In addition, the growth was 84.2% and 103% in the test with CAKI-1 renal; 128% and 94.2% with A498 renal (10 µM unless noted); 68.3% and 105% with HL-60(TB) leukemia; 90.7% and 107% in the test on CCRF-CEM leukemia (10 µM unless noted).

Regarding `Cc1c(C)c(N)c(C)c(C)c1N`, the growth is 15% in the test on SK-MEL-2 melanoma (10 µM unless noted); 108% with EKVX NSCLC; 72.6% with SN12C renal (10 µM unless noted); 60.6% in the test with UO-31 renal (10 µM unless noted); 90.8% with TK-10 renal (10 µM unless noted); -8.61% (active) with ACHN renal (10 µM unless noted). The growth with CAKI-1 renal was 46.6%; in the test with A498 renal (10 µM unless noted), 102%; with HL-60(TB) leukemia, 103%; in the test with CCRF-CEM leukemia (10 µM unless noted), 91.8%.

On to `c1ccc(CCN2CCCCC2)nc1`, for which the growth was 111% with SK-MEL-2 melanoma (10 µM unless noted); 102% in the test on EKVX NSCLC; 93.5% with SN12C renal (10 µM unless noted); 96.4% in the test with UO-31 renal (10 µM unless noted); 103% in the test on TK-10 renal (10 µM unless noted); 91.6% in the test with ACHN renal (10 µM unless noted). In addition, the growth in the test on CAKI-1 renal is 89.4%; in the test with A498 renal (10 µM unless noted), 107%; in the test on HL-60(TB) leukemia it was 78.4%; in the test with CCRF-CEM leukemia (10 µM unless noted), 83.6%.
